FLuc counter: qHTS profiling assay for firefly luciferase inhibitor/activator using purifed enzyme and Km concentrations of substrates (counterscreen for miR-21 project). purified FLuc, Km substrates, luminescence inhibition. Potency, µM (doses to about 57.5 µM), most hits filed as inhibitors. 6.9% of 360,000 active; note: nearly all actives have a fitted effect of over 55% in size
Target sequence (P08659 whole entry, looked up): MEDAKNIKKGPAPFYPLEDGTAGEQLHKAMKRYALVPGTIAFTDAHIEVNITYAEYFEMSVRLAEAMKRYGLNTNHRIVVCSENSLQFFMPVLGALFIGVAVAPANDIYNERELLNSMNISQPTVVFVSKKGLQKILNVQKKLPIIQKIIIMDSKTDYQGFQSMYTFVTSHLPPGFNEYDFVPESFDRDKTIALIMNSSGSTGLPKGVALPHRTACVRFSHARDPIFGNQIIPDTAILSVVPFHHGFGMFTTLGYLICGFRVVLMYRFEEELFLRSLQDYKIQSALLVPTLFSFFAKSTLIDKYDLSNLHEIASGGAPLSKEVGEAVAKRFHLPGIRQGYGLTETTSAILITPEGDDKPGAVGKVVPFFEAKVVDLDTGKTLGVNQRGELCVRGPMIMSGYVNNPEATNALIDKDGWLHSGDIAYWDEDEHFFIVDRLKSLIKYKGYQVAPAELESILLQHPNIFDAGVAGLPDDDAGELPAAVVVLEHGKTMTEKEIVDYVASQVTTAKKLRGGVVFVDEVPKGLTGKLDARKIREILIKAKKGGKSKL
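Purified P. pyralis luciferase, 10 nM final, with Km-level 10 uM D-luciferin and 10 uM ATP in 50 mM Tris acetate pH 7.5, 10 mM Mg acetate, 0.01% Tween-20, 0.05% BSA; 6-point qHTS titration about 60 µM downward; luminescence read.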
ELG1 genotox: qHTS screen for small molecules that induce genotoxicity in human embryonic kidney (HEK293T) cells expressing luciferase-tagged ELG1; HEK293T ELG1-luciferase reporter, luminescence, 16 h; Potency, µM (top dose mostly 46 µM), hits mostly activators; 1.3% of 330,000 active; note: nearly all actives have a fitted effect of over 60% in size
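Step 1: seed 2,000 HEK293T ELG1-luciferase cells per well. Step 2: add compound or DMSO, incubate 16 hr at 37 °C. Step 3: ONE-Glo, 30 min at room temperature, read luminescence.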
SMN2 splice up: qHTS Assay for Enhancers of SMN2 Splice Variant Expression; 2.8% of 210,000 active; HEK293 SMN2-luciferase splicing reporter, luminescence, 30-36 h; Potency, µM (series often up to 46.1 µM), actives largely listed as activators; note: nearly all actives have a fitted effect of over 55% in size
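HEK293 cells carry an SMN2 […]–luciferase reporter in which exon 7 inclusion puts luciferase in frame. Cells were plated 10-12 h before compound addition, then incubated 30-36 h at 37C. ONE-Glo luminescence was read; sodium butyrate at 4.5 mM final served as control.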
Rab9 promoter act: qHTS Assay for Rab9 Promoter Activators; Huh7 Rab9 promoter-luciferase reporter, luminescence, 24 h; Potency, µM (titrated, usually from 9.22 µM), hits mostly activators; 2.8% of 320,000 active; AID 485297, 2010; note: nearly all actives have a fitted effect of over 60% in size
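Stable Rab9-luc Huh7, 1500 cells/well, 2 h settle; cmpd in DMSO, 24 h, 37 °C/5% CO2; luciferase reagent 10 min RT; luminescence.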
NPC1 prom act: qHTS Assay for NPC1 Promoter Activators; Huh7 NPC1 promoter luciferase reporter, 24 h; 2.4% of 320,000 active; AID 485313, 2010; Potency, µM (top dose mostly 9.22 µM), most hits filed as activators; note: nearly all actives have a fitted effect of over 60% in size
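Compounds in DMSO were transferred onto Huh7 NPC1-luciferase reporter cells pre-incubated 2 h; after 24 h at 37 °C, Amplite reagent was dispensed and luminescence recorded 10 min later.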
ELG1 repair inh: qHTS screen for small molecules that inhibit ELG1-dependent DNA repair in human embryonic kidney (HEK293T) cells expressing luciferase-tagged ELG1 | HEK293T ELG1-luciferase reporter, luminescence, 16 h; DNA damage induced by 5-fluorouridine | 2.3% of 330,000 active | Potency, µM (highest dose often 46.1 µM), most hits filed as inhibitors | AID 504467, 2011; note: nearly all actives have a fitted effect of over 55% in size
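Luminescence from the luciferase reporter, measured 30 min after ONE-Glo reagent at room temperature, was the read-out. Beforehand, 2,000 cells per well were exposed for 16 hr at 37 °C to 5-fluorouridine together with compound or vehicle.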
Hits are given with their value; i = inactive; ? = inconclusive; nt = no result shown; [ ] = dose if it differs, or a comment. Shown are actives, neighbours in structure and some others; about 9.2% of the full set was active somewhere. Calls come from the whole dose curve; as a rule, active = well fitted curve in the direction sought with a large enough effect; inconclusive = small, poorly fitted or top-dose-only effect, or another doubt; inactive = no such curve, though single readings can be large; an effect the other way counts as inactive or inconclusive.

SMILES	FLuc counter	ELG1 genotox	SMN2 splice up	Rab9 promoter act	NPC1 prom act	ELG1 repair inh
O=C(/C=C/c1ccccc1)N1CCN(C(=O)c2ccco2)CC1	i	i	?	i	i	i
Cc1ccc2c(c1)C(c1ccncc1)=NNC(c1ccccc1)=N2	16.9µM	i	nt	2.82µM	?	?
CCCNc1c(NC(=O)C2CCC(C)CC2)c(=O)oc2ccccc12 (centres undefined)	i	i	nt	i	i	i
CCCN(CCC)S(=O)(=O)c1ccc2c(c1)N(CC(=O)NCc1ccc(F)cc1Cl)C(=O)CS2	i	nt	nt	nt	nt	nt
CCOc1ccc(C(C)=O)cc1COc1ccc(C)nc1[N+](=O)[O-]	i	i	nt	i	i	i
CC(=O)c1ccc(NC(=O)c2cnn3ccccc23)cc1	5.36µM	1.3µM	i	0.355µM	0.355µM	?
O=C(Nc1cccc(-c2ccc(N3CCCCC3)nn2)c1)c1ccc(Br)o1	0.338µM	2.31µM	nt	2.82µM	1.26µM	?
CCOc1ccc(CN2C(=O)c3ccccc3Sc3ccc(C(=O)NCc4ccc5c(c4)OCO5)cc32)cc1	i	nt	i	nt	nt	nt
Cc1ccc(S(=O)(=O)N(C)/N=C/c2ccc(N(C)C)cc2)cc1	i	i	nt	i	i	?
O=C(c1ccc(-c2nc3ccccc3s2)s1)N1CCOCC1	0.379µM	?	nt	?	0.0891µM	?
COc1ccc(/C=C2\SC(N3CCCCC3)=NC2=O)cc1OC	10.7µM	?	nt	i	i	?
O=C(CSc1nnc(-c2cccnc2)n1CCN1CCCCC1)Nc1cccc(Cl)c1	i	i	i	i	i	i
O=C(CSc1ccccc1)NCc1ccccn1	i	i	i	i	i	?
COc1ccccc1NC(=O)c1ccc(CSc2ncccn2)cc1	17µM	i	nt	i	i	i
O=C1c2ccccc2CN2C(=O)c3ccccc3CN12	i	i	nt	i	i	i
CCOC(=O)c1cc(-c2ccc(OC)cc2)nc2c1c(C)nn2CCC(N)=S	i	i	i	i	i	12µM
O=C(OCCN1CCOCC1)c1ccc2c(c1)OCCO2	24µM	nt	?	nt	nt	nt
COc1ccc(-c2csc(/C=C/c3ccc4c(c3)OCO4)n2)cc1OC	i	i	i	i	i	?
O=C(O)c1cccc(COc2ccc3c(c2)CCC3)c1	0.067µM	?	nt	3.2µM	3.5µM	?
O=[N+]([O-])c1cccc(/C=N/Nc2nc(NCc3ccccc3)nc(N3CCOCC3)n2)c1	i	i	i	i	i	i
Cc1cc(Cl)c2oc(C(=O)N(C)CC3CCOCC3)c(C)c2c1	?	i	nt	i	i	?
N#Cc1ccc(-c2cn3c(n2)SCC3)cc1	19µM	?	nt	?	?	?
Cc1ccc2nc(-c3sc4nc(C)ccc4c3N)[nH]c2c1	1.2µM	?	2.24µM	3.16µM	3.16µM	?
Cc1ccc(S(=O)(=O)NCc2ccccn2)c(C)c1C	i	i	nt	i	i	?
CC1CCc2sc(C(=O)NN)cc2C1 (centres undefined)	?	i	nt	i	i	?
SMILES	FLuc counter	ELG1 genotox	SMN2 splice up	Rab9 promoter act	NPC1 prom act	ELG1 repair inh
Cc1ccc(NC(=O)c2cccnc2)cc1C	?	?	nt	?	i	?
COc1cccc(/C=N/Nc2cc(Cl)nc(C)n2)c1O	3µM	i	nt	i	?	?
Cc1ccc(-n2c(C)cc(C(=O)COc3cccnc3[N+](=O)[O-])c2C)cc1	17µM	?	i	i	i	?
CC(C)(C)c1ccc(C(=O)Nc2ccccc2NC(=O)c2ccco2)cc1	19µM	i	i	i	i	?
O=C(Nc1ccc2c3c(cccc13)CC2)c1ccco1	17µM	?	nt	i	i	?
Cc1[nH]c(=O)c(C#N)c(C)c1CCC(=O)Nc1cc(S(C)(=O)=O)ccc1Cl	i	i	nt	i	i	i
CCCN1CCN(C(=O)c2cc3c(s2)-c2ccccc2OC3)CC1	7.6µM	15µM	nt	4µM	?	?
CN(C(=O)c1cc2c(s1)-c1ccccc1S(=O)(=O)C2)c1ccccc1	i	i	nt	i	i	i
Nc1ccc2oc(-c3ccc4nc[nH]c4c3)nc2c1	1.9µM	?	13µM	?	?	?
O=C(NNC(=O)c1ccccc1-c1ccccc1C(=O)O)c1cccc([N+](=O)[O-])c1	i	i	i	i	i	i
Cc1ccc(-c2cc(C(=O)N3CCN(c4ncccn4)CC3)c3cc(Br)ccc3n2)o1	4.78µM	i	i	i	i	?
O=C(NCc1ccc(Cl)cc1)C(=O)NCC1OCCN1C(=O)c1cccs1 (centres undefined)	i	i	i	i	i	i
CCOC(=O)N1CCC(NS(=O)(=O)c2ccc3c(c2)CCN3C(C)=O)CC1	i	i	i	i	i	18µM

Source: PubChem BioAssay
